# Compounds with a hit are over-represented: about 13% of the library has one in this group of screens.
# CHOP inh: inhibitors of CHOP promoter induction, primary screen, cell-based, unfolded protein response, luciferase reporter; CHO-K1 CHOP-promoter luciferase, tunicamycin-induced, 15-18 h; inhibition, % at 10 µM; actives 3.8% (n = 220,000);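 active means compounds that reduced the stress-induced luciferase reporter signal by more than about 70% of percent inhibition, limit read from the data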;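 further: 0% = tunicamycin plus vehicle and 100% = wells without tunicamycin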
# WT yeast gro inh: growth inhibition of WT strain, primary screen, mitochondrial fusion inhibitor project, WT and mutant strains, chemical genetic. mitochondrial fusion phenotypic screen. inhibition, % at 10 µM. actives 2.1% (n = 190,000); in the data active means inhibition above about 58%; tested in S. cerevisiae
# RAM inhibit: inhibitors of the yeast RAM network, primary screen, dse1pr::URA3 reporter, 5-FOA selection. S. cerevisiae dse1pr::URA3 reporter, 5-FOA growth OD615, 2 d; analog-sensitive cbk1-as2 kinase mutant strain. inhibition, % at 50 µM. actives 1.8% (n = 190,000);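 active means inhibition above a set limit, 3 SD over mean compound inhibition, cut at about 8.4% in these data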;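 further: 0% = DMSO-only wells with no growth and 100% = 10 µM 1-NA-PP1 full growth; inhibition rescues growth on 5-FOA so higher OD means more RAM inhibition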
# Lmaj promast: Leishmania major promastigote growth inhibition, primary screen; Leishmania major promastigotes, resazurin fluorescence viability; inhibition, % at 10 µM; actives 9% (n = 200,000); AID 1063, 2008; in the data active means inhibition above about 50%;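 further: promastigotes grown with compound for 44 hours at 28 °C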
# Active calls of the source: *; . = not tested or not shown.
SMILES,CHOP inh,WT yeast gro inh,RAM inhibit,Lmaj promast
COc1ccc(NC(=O)Cc2coc3ccc4ccccc4c23)cc1S(=O)(=O)N1CCOCC1,33,-17,4,78*
O=C(COC(=O)c1ccc(Cl)cc1O)NCCN1C(=O)CSC1=O,7,.,.,.
O=C(COC(=O)c1cccnc1Cl)NCCC1=CCCCC1,-2,3,2,-4
Cc1ccc2nc(CSc3nnc(Nc4ccccc4F)s3)cc(=O)n2c1,-49,-6,4,1
CCC(=O)Nc1cccc(NC(=S)NC(=O)c2cc3ccccc3o2)c1,94*,-2,0,11
CCc1ccccc1Nc1nc(N)nc(CSCC(=O)Nc2ccc(C)c(C)c2)n1,40,-14,0,85*
O=C(Cn1c(=O)oc2cc(S(=O)(=O)N3CCCCCC3)ccc21)NC1CCCCCCC1,33,13,3,-1
CCN=c1sc(C(=O)OC)cc(=O)n1CC,-14,10,0,9
Cc1nccc2[nH]c(=O)c(C(=O)NC3CCN(Cc4ccccc4)CC3)cc12,.,17,.,.
